# Values of other authors as cited in PubChem BioAssay AID977608.
# Out of some 4,300 compounds screened, about 4,300 (100%) were called active. Cut-off not given; nearly all actives show IC50 up to about 1400 µM. The set was probably picked from earlier hits. The list shows a part of the results. Where a SMILES comes first, the peptide text is derived from it. [ ]: non-standard residue; d: D form. The star is where a group is joined. Thr(P(OH)3+) = C[C@@H](O[P+](O)(O)O)[C@H](N)C(=O)O; Pentanoyl(5-cHex) = O=C(CCCCC1CCCCC1)*; Ahx = NCCCCCC(=O)O
# Assay: protein-ligand inhibition affinities from structures – PDB-derived complexes (AID 977608)
smiles,measurement,setting,value
O=C(C[P+](O)(O)O)OC1[C@@H](O[P+](O)(O)O)[C@H](O[P+](O)(O)O)C(OCc2ccccc2)[C@H](O[P+](O)(O)O)[C@H]1O[P+](O)(O)O (stereo not given in full),IC50,"literature IC50, protein: Inositol hexakisphosphate and diphosphoinositol-pentakisphosphate kinase 2 PPIP5K2, PDB entry 4nzn",420 nM (active)
O=C(C[P+](O)(O)O)OC1[C@@H](O[P+](O)(O)O)[C@H](O[P+](O)(O)O)C(O[P+](O)(O)O)[C@H](O[P+](O)(O)O)[C@H]1O[P+](O)(O)O (stereo not given in full),IC50,"literature IC50, protein: Inositol hexakisphosphate and diphosphoinositol-pentakisphosphate kinase 2 PPIP5K2, PDB entry 4nzm",140 nM (active)
CCCCCCNCC([P+](O)(O)O)[P+](O)(O)O,IC50,"literature IC50, protein: Farnesyl pyrophosphate synthase, PDB entry 4e1e",490 nM (active)
CCCNCC([P+](O)(O)O)[P+](O)(O)O,IC50,"literature IC50, protein: Farnesyl pyrophosphate synthase, PDB entry 4dxj",38 nM (active)
CCCCCNCC([P+](O)(O)O)[P+](O)(O)O,IC50,"literature IC50, protein: Farnesyl pyrophosphate synthase, PDB entry 4dwb",1840 nM (active)
CCCCCCCNCC([P+](O)(O)O)[P+](O)(O)O,IC50,"literature IC50, protein: Farnesyl pyrophosphate synthase, PDB entry 4dwg",58 nM (active)
CC(=O)N[C@H]1[C@@H](O[P+](O)(O)O[P+](O)(O)OC[C@H]2O[C@@H](n3ccc(=O)[nH]c3=O)[C@H](O)[C@@H]2O)O[C@H](CO)[C@@H](O)[C@@H]1O[C@H](C)C(=O)N[C@@H](C)C(=O)N[C@H](CCC(=O)N[C@@H](CSCCc1cn([C@@H]2[C@H](O)[C@@H](CO[P+](O)(O)O[C@H]3[C@@H](O)[C@H](n4ccc(N)nc4=O)O[C@@H]3CO[P+](O)(O)O[C@H]3[C@@H](O)[C@H](n4ccc(N)nc4=O)O[C@@H]3COP(O)O)O[C@H]2n2cnc3c(N)ncnc32)nn1)C(=O)N[C@H](C)C(=O)N[C@H](C)C(=O)O)C(=O)O,IC50,"literature IC50, protein: FemX, PDB entry 4ii9",930 nM (active)
CN(Cc1cnc2c(n1)C(N)NC(N)N2)c1ccc(C(=O)N[C@@H](CCC(=O)O)C(=O)O)cc1 (stereo not given in full),IC50,"literature IC50, protein: Lactobacillus casei dihydrofolate reductase, PDB entry 1ao8",6 nM (active)
NCC[C@H](C1CC=CC1)n1cc(-c2ncnc3[nH]ccc23)cn1,IC50,"literature IC50, protein: Proto-oncogene tyrosine-protein kinase Src, PDB entry 4u5j",2930 nM (active)
O=CC[C@@H](NC(=O)OC1CCCC1)c1ccccc1,IC50,"literature IC50, protein: RHOMBOID PROTEASE GLPG, PDB entry 3zmh",5270 nM (active)
O=CC[C@@H](NC(=O)Oc1ccccc1)c1ccccc1,IC50,"literature IC50, protein: RHOMBOID PROTEASE GLPG, PDB entry 3zmi",1120 nM (active)
same,IC50,"literature IC50, protein: RHOMBOID PROTEASE GLPG, PDB entry 3zot",1120 nM (active)
CC(C)COC(=O)N[C@H](CC=O)c1ccccc1,IC50,"literature IC50, protein: RHOMBOID PROTEASE GLPG, PDB entry 3zmj",11700 nM (active)
CSCC[C@H](NC(=O)[C@@H](NC(=O)[C@H](CO)NC(=O)[C@H](Cc1cnc[nH]1)NC(=O)[C@H](CC(C)C)NC(=O)[C@@H]1CCCN1C(=O)CC12CC3CC(CC(C3)C1)C2)[C@@H](C)O[P+](O)(O)O)C(N)=O (HELM PEPTIDE1{[O=C(CC12CC3CC(CC(C3)C1)C2)[*:2]].P.L.H.S.[C[C@@H](O[P+](O)(O)O)[C@H](N[*:1])C(=O)[*:2]].M.[am]}$$$$V2.0),IC50,"literature IC50, protein: Serine/threonine-protein kinase PLK1, PDB entry 4lkl",820 nM (active)
CSCC[C@H](NC(=O)[C@@H](NC(=O)[C@H](CO)NC(=O)[C@H](Cc1cnc[nH]1)NC(=O)[C@H](CC(C)C)NC(=O)[C@@H]1CCCN1C(=O)CCCCCNC(=O)CCCCC1CCCCC1)[C@@H](C)O[P+](O)(O)O)C(N)=O ({Pentanoyl(5-cHex)-Ahx}-PLHS[Thr(P(OH)3+)]M-NH2),IC50,"literature IC50, protein: Serine/threonine-protein kinase PLK1, PDB entry 4lkm",460 nM (active)
Cc1[nH]c2ccccc2c1CCNC(=O)c1ccccc1F,IC50,"literature IC50, protein: Arp2/3 complex, PDB entry 3ukr",12000 nM (active)
NC1CCC(Nc2nccc(-c3cccnc3Oc3ccc(NS(=O)(=O)c4ccccc4)c4ccccc34)n2)CC1 (stereo not given),IC50,"literature IC50, protein: Mitogen-activated protein kinase 10 JNK3, PDB entry 4u79",400 nM (active)
COc1cccc(NC(=O)COc2ccccc2[P+](O)(O)O)c1,IC50,"literature IC50, protein: 14-3-3 protein sigma, PDB entry 4dho",118000 nM (active)
O=C(COc1ccccc1[P+](O)(O)O)Nc1cccc(Cl)c1,IC50,"literature IC50, protein: 14-3-3 protein sigma, PDB entry 4dhq",32000 nM (active)
O=C(COc1ccccc1[P+](O)(O)O)Nc1cc(Cl)cc(Cl)c1,IC50,"literature IC50, protein: 14-3-3 protein sigma, PDB entry 4dhs",16000 nM (active)
COc1ccc(OC)c(NC(=O)COc2ccccc2[P+](O)(O)O)c1,IC50,"literature IC50, protein: 14-3-3 protein sigma, PDB entry 3t0m",116000 nM (active)
O=C(COc1ccccc1[P+](O)(O)O)Nc1cccc(C(F)(F)F)c1,IC50,"literature IC50, protein: 14-3-3 protein sigma, PDB entry 4dhm",165000 nM (active)
NC1=N[C@@]2(c3cc(NC(=O)c4ccc(F)cn4)ccc3F)COC[C@H]2CS1,IC50,"literature IC50, protein: Beta-secretase 1 BACE1, PDB entry 4x7i",20.3 nM (active)
Cc1nc(-c2ccccn2)nc(N[C@H](Cc2ccccc2)C(N)=O)c1Cl,IC50,"literature IC50, protein: Methionine aminopeptidase 1, PDB entry 4iku",1790 nM (active)
CCC(C)(C)c1nn(CCO)c2c1NC(c1ccc(-n3ccnc3C)cc1)CNC2=O (stereo not given),IC50,"literature IC50, protein: cGMP-dependent 3',5'-cyclic phosphodiesterase, PDB entry 4jib",45 nM (active)
COC(=O)N[C@@H](CC(C)C)C(=O)N[C@H](CO)C[C@@H]1CCNC1=O,IC50,"literature IC50, protein: 3C-like protease, PDB entry 3ur9",490 nM (active)
CC[C@H](C)[C@H](CO)[C@@H](O)C(=O)N[C@H]1C[C@H]1C[C@@H](CCc1ccccc1)NC(=O)[C@H](C)NC(=O)OCc1ccccc1,IC50,"literature IC50, protein: Proteasome, PDB entry 4j70",5700 nM (active)
CC(C)C[C@H](NC(=O)OCc1ccccc1)C(=O)N[C@@H](CC(C)C)C(=O)N[C@@H](CC(C)C)[C@@H](O)[C@H](C)CO,IC50,"literature IC50, protein: Proteasome subunit alpha CP, PDB entry 4no9",15 nM (active)
CC(C)C[C@H](NC(=O)OCc1ccccc1)C(=O)N[C@H](CO)C[C@@H]1CCNC1=O,IC50,"literature IC50, protein: 3C-like proteinase, PDB entry 4f49",820 nM (active)
same,IC50,"literature IC50, protein: Genome polyprotein, PDB entry 4dcd",1770 nM (active)
c1cc2cnc3ccsc3c2cn1,IC50,"literature IC50, protein: DUAL SPECIFICITY PROTEIN KINASE TTK, PDB entry 4bi1",69100 nM (active)
c1cc2cnc3sccc3c2cn1,IC50,"literature IC50, protein: DUAL SPECIFICITY PROTEIN KINASE TTK, PDB entry 4bhz",53500 nM (active)
c1cc2c(cn1)cnc1sccc12,IC50,"literature IC50, protein: DUAL SPECIFICITY PROTEIN KINASE TTK, PDB entry 4bi2",94100 nM (active)
O=C(O)[C@H]1CCCC[C@H]1C(=O)N1CCc2ccccc2[C@H]1CN1Cc2ccccc2C1=O,IC50,"literature IC50, protein: Kelch-like ECH-associated protein 1, keap1 kelch domain, PDB entry 4n1b",1100 nM (active)
Cc1cccc2c1CCN(C(=O)[C@@H]1CCCC[C@@H]1C(=O)O)[C@@H]2CN1Cc2ccccc2C1=O,IC50,"literature IC50, protein: Kelch-like ECH-associated protein 1, keap1 kelch domain, PDB entry 4l7d",750 nM (active)
